Reference: PubChem BioAssay AID489025 (Southern Research Specialized Biocontainment Screening …, 2010)
About 790 (34%) of roughly 2,300 compounds were called active. Some of the results follow. Entries with a potency or affinity are not part of this list. Values without a mark were called inactive. No rule for the calls is given here.

Assay: THP-1 cell cytotoxicity, dose response, cytotoxicity control for non-replicating M. tuberculosis project (AID 489025)
Settings: THP-1 cell viability; series mostly up to 40 µM; viability: at the top concentration

| Compound | viability |
| --- | --- |
| CCc1c(C)c2ccc(OCC(=O)OC)cc2oc1=O | 118% |
| Cc1cccc2nc(-c3cccnc3)c(NCCC(C)C)n12 | 76.1% |
| CSc1nn(-c2ccc(C(=O)OCC(=O)NC(=O)NC(C)C)cc2)c(=S)s1 | 98.3% |
| CC(=O)Oc1c(-c2ccco2)oc2ccccc2c1=O | 82.7% |
| O=c1c2c([N+](=O)[O-])cc([N+](=O)[O-])cc2sn1-c1ccc(Br)cc1 | 90.1% |
| O=c1c2cc(Cl)ccc2nc(-c2ccccc2Cl)n1O | 113% |
| N/C(=N\OC(=O)c1cccc(Br)c1)c1ccc([N+](=O)[O-])cc1 | 102% |
| Cc1nc2ccc(Cl)cc2nc(C)/c1=N\O | 110% |
| O=C(Oc1cccc([N+](=O)[O-])c1)c1ccc2c(=O)n3c(nc2c1)CCC3 | 116% |
| CCOC(=O)COn1c(-c2cccc(Cl)c2)nc2ccc([N+](=O)[O-])cc21 | 86.9% |
| O=[N+]([O-])c1ccc2nc(SCc3cn4cc(Cl)ccc4n3)[nH]c2c1 | 99.3% |
| CC(=O)c1cc2c(ccc3ccccc32)oc1=O | 110% |
| CCOc1ncccc1C(=O)OCC(=O)N1CCc2ccccc21 | 95.2% |
| C=C(C)C1CC=C(C)/C(=N/NC(=O)CNc2ccc(OCC)cc2)C1 (stereo not given) | 92% |
| CC(C)OC(=O)c1c2c(n3ccccc13)C(=O)c1ccccc1C2=O | 83.2% |
| COc1cc(C(=O)ON=C2C=C(C)C(=O)C(C)=C2)cc(OC)c1OC | 71.2% |
| Cc1nn2c(NCCN(C)C)c3c(nc2c1-c1ccccc1)CCCC3 | 71% |
| COc1ccc(CCNc2cc(-c3ccccc3)nc3ncnn23)cc1 | 79.6% |
| O=C(OCn1nnc2ccccc2c1=O)c1ccc(Br)o1 | 101% |
| COc1cccc(C(=O)OCn2nnc3ccccc3c2=O)c1OC | 88.7% |
| Cc1cccc(Cn2ccc(NC(=O)c3ccc4c(c3)OCO4)n2)c1 | 94.6% |
| Cc1ccc(NC(=O)COC(=O)CCc2c[nH]c3ccccc23)cc1[N+](=O)[O-] | 97.8% |
| O=C(NCCC1=CCCCC1)c1ccc(F)cc1 | 86.6% |
| Cc1ccc(NC(=O)COCC(=O)Nc2ccc(C)cc2)cc1 | 121% |
| Cc1ccc(NC(=O)CNc2ccc(OC(C)C)cc2)cc1 | 93.2% |

| Compound | viability |
| --- | --- |
| COc1ccc(C(=O)C2CCCN(C(=O)c3ccc(CSC)o3)C2)cc1F (stereo not given) | 106% |
| CSc1ccc(C(=O)C2CCCN(Cc3cc4ccccc4[nH]3)C2)cc1 (stereo not given) | 79.9% |
| COC(=O)c1ccccc1NC(=O)C1CC(c2ccc(F)cc2)=NO1 (stereo not given) | 73.4% |
| CC(=O)OCCN(C)c1cc(SC(C)C)c2nonc2c1[N+](=O)[O-] | 102% |
| CCCNC(=O)COC(=O)c1cc2c(=O)n3ccccc3nc2s1 | 103% |
| Cc1csc(=Nc2cccnc2)n1CC1CCCCC1 | 80.9% |
| Cc1ccc2c(CC(=O)OCC(=O)Nc3ccc(Cl)cn3)coc2c1 | 118% |
| O=C(Oc1ccccc1)c1cc2ccccc2o1 | 136% |
| CCc1ccc(OCCCC(=O)Nc2nccs2)cc1 | 90.2% |
| COc1ccc(NC(=O)CO/N=C2/CCCc3nonc32)c(OC)c1 | 103% |
| O=C(Oc1cccc2cccnc12)c1cccc([N+](=O)[O-])c1 | 109% |
| O=C(Oc1cccc2cccnc12)c1cccc(-n2cnnn2)c1 | 97.8% |
| O=C(Oc1ccccc1Cl)c1ccc2c(=O)n3c(nc2c1)CCC3 | 103% |
| Cc1cc(C(=O)COc2cccc3cccnc23)c(C)n1C | 108% |
| S=c1[nH]c2ccccc2o1 | 110% |
| O=C1CC(N2CCN(Cc3ccccc3)CC2)C(=O)N1CCc1ccccc1 (stereo not given) | 104% |
| O=C1C=CC(=O)N1N(c1ccccc1)c1ccccc1 | 94.9% |
| Cc1c(C(=O)NNC(=O)c2csc(N3CCOCC3)n2)oc2ccccc12 | 97.8% |
| COC(=O)C1=C(C(=O)OC)C(c2cc(Cl)ccc2O)c2sc(=O)[nH]c2S1 (stereo not given) | 113% |
| O=c1oc2ccccc2c2c1nnn2CCO | 93.3% |
| Clc1ccc(-c2ccc(CNCc3ccccn3)o2)cc1 | 74.1% |
| c1ccc(-c2nc(NCCCn3ccnc3)c3ccccc3n2)cc1 | 89.2% |
| Clc1cccc(-c2ccc(CNCc3ccccn3)o2)c1 | 114% |
| Fc1ccc(-c2ccc(CNCc3ccccn3)o2)cc1Cl | 83.4% |
| Cc1ccc(-c2cc(C(F)(F)F)n3nc(C(=O)NCCCn4ccnc4)cc3n2)cc1C | 113% |

| Compound | viability |
| --- | --- |
| O=C(NCCC1=CCCCC1)c1ccc(Br)o1 | 92.7% |
| CC(=O)c1cccc(NC(=O)C2COc3ccccc3O2)c1 (stereo not given) | 87.6% |
| CCCc1cc(=O)n2[nH]c(C)c(-c3ccccc3)c2n1 | 79.2% |
| Cc1ccc(C(=O)CCNc2ccc(Br)cc2)o1 | 120% |
| CC(=O)n1cc(/C=C2/N=C(c3ccccc3)OC2=O)c2ccccc21 | 127% |
| CCCOC(=O)c1ccc(-c2ccc(C=O)o2)cc1 | 114% |
| Cc1cccc(C)c1N1C(=O)CC(N2CCSCC2)C1=O (stereo not given) | 104% |
| Cc1ccc(-c2noc(CCC(=O)Nc3cccc(C#N)c3)n2)cc1 | 91.4% |
| COC(=O)N/N=C/c1ccc([N+](=O)[O-])s1 | 74.3% |
| CCOC(=O)N/N=C\c1ccc([N+](=O)[O-])s1 | 75.6% |
| O=C(COC(=O)c1cccc([N+](=O)[O-])c1)NCc1cccs1 | 129% |
| CCCOC(=O)c1ccc(NC(=O)Cc2cccs2)cc1 | 103% |
| C/C(Cn1nnc([N+](=O)[O-])n1)=N\NC(=O)c1ccncc1 | 80.4% |
| Brc1c(CSc2nncc3ccccc23)nc2ccccn12 | 88.4% |
| CCN(CC)c1ccc2cc(C(=O)NCc3ccc(F)cc3)c(=N)oc2c1 | 72.3% |
| O=c1oc2ccccc2nc1/C=C(\O)c1ccc(Br)cc1 | 96.4% |
| C/C(=N/NC(=O)c1ccco1)c1ccc(Br)s1 | 71.9% |
| CC(C)(C)NCC1(CO)SC(N)=NC1=O (stereo not given) | 103% |
| O=C(C/C=N\OCc1ccc([N+](=O)[O-])cc1)Nc1ccc(F)cc1F | 104% |
| COc1n[nH]c(C(=O)Nc2cc(F)ccc2C)c1[N+](=O)[O-] | 95.2% |
| CCc1cc2c3c(c1)C(C)CC(C)(C)N3C(=O)/C2=C1\SC(=O)NC1=O (stereo not given) | 91.8% |
| O=C(COC(=O)COc1ccc(Nc2ccccc2)cc1)NCc1ccco1 | 112% |
| COc1ccccc1N1CCN(C(=O)c2ccc([N+](=O)[O-])s2)CC1 | 79.4% |
| COC(=O)CC(=O)N1CCN(c2ccc(Cl)c(Cl)c2)CC1 | 98.6% |
| CC(C)(C)c1ccc(OCCCC(=O)NC2=NCCS2)cc1 | 83.3% |
